POLB inh: qHTS Assay for Inhibitors of DNA Polymerase Beta | Pol beta primer extension/strand displacement, fluorescence kinetic | Potency, µM (series often up to 114 µM), most hits filed as inhibitors | 1.3% of 340,000 active | AID 485314, 2010
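Pol beta (10 nM) was preincubated with compound for 15 min at room temperature. The reaction was then started with 50 nM substrate and read immediately and after a further 10 min at room temperature.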
Pol iota inh: qHTS for Inhibitors of Polymerase Iota. Pol iota fluorescent replication assay, 10 min. Potency, µM (titrated, usually from 115 µM), usual class: inhibitors. DNA polymerase iota (Homo sapiens), Q9UNA4. 1% of 390,000 active. AID 588590, 2011
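Fluorescent replication assay read twice, at 0 min and 10 min after adding 50 nM (final) substrate. Enzyme (10 nM) and compounds were first incubated 15 min at room temperature; enzyme-free buffer wells were negative controls.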
PI5P4K alpha inh: qHTS for Inhibitors of phosphatidylinositol 5-phosphate 4-kinase (PI5P4K). Phosphatidylinositol 5-phosphate 4-kinase type-2 alpha (Homo sapiens), P48426. 1.2% of 330,000 active. max response, %. PI5P4Kalpha enzyme, ADP-Glo luminescence, 60 min; hits give low values. AID 652105, 2013; active = max response of -50% or lower; inconclusive = between -30% and -50%; inactive = -30% or higher; also: value at the top dose of about 77 µM
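Single end-point luminescence (ADP-Glo) quantified ADP from PI5P4Kalpha turnover; ATP 5 microM final, 1 h at RT, 0.1% CHAPS and 0.28 mM EGTA in HEPES pH 7.4.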
12-LOX inh: Primary qHTS assay for inhibitors of human arachidonate 12S-lipoxygenase (ALOX12): Round 2; AID 1671190, 2021; purified 12hLO, xylenol orange hydroperoxide absorbance; 1.1% of 580,000 active; Potency, µM (highest dose often 108 µM), actives largely listed as inhibitors; Polyunsaturated fatty acid lipoxygenase ALOX12 (Homo sapiens), P18054
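Purified human 12hLO (150 nM final) in 25 mM Hepes, 0.01% Triton X-100, pH 7.0 was preincubated 15 min at room temperature with compound. Then 40 uM arachidonic acid was added, 30 min. Hydroperoxide was read by Fe-XO absorbance ratio 573/405 nm.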
Pol eta inh-1: qHTS for Inhibitors of Polymerase Eta; DNA polymerase eta (Homo sapiens), Q9Y253; recombinant Pol eta, fluorescent DNA replication assay; Potency, µM (titrated, usually from 114 µM), actives largely listed as inhibitors; 1.2% of 390,000 active; AID 588591, 2011
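Fluorescent replication assay: 50 nM final substrate added after a 15 min room-temperature compound preincubation with 10 nM enzyme. Signal taken at 0 min and again at 10 min.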
Pol kappa inh-1: qHTS for Inhibitors of Polymerase Kappa | DNA polymerase kappa (Homo sapiens), Q9UBT6 | purified Pol kappa, fluorescent DNA synthesis assay, 10 min | Potency, µM (series often up to 107 µM), most hits filed as inhibitors | 0.53% of 400,000 active
Target sequence (Q9UBT6 whole entry, looked up): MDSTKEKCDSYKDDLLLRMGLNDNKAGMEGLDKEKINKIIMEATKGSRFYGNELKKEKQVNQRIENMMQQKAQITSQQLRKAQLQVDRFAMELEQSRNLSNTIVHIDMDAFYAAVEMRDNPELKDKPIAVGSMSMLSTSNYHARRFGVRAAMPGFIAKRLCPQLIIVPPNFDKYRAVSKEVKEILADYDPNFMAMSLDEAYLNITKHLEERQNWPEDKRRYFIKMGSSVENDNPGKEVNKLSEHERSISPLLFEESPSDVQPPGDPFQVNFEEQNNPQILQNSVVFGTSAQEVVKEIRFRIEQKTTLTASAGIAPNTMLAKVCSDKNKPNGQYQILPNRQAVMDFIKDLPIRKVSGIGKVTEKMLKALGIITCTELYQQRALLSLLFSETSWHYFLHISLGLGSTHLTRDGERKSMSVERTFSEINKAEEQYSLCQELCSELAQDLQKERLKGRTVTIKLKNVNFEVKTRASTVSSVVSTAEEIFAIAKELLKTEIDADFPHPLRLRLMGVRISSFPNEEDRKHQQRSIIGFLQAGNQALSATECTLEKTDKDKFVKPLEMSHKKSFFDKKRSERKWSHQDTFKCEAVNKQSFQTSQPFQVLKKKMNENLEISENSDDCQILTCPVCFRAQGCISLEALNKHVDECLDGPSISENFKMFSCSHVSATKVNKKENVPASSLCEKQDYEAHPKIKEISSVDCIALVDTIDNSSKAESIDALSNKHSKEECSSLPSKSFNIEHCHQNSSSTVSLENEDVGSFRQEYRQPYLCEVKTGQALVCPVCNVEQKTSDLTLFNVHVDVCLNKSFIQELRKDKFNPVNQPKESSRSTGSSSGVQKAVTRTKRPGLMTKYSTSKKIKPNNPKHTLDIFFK
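Kinetic fluorescence screen: compound preincubated 15 min RT with 10 nM enzyme; 50 nM substrate (final) initiates; reads at 0/10 min.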
TbPGK inh: qHTS for inhibitors of Phosphogylcerate Kinase: Hit Validation Screen | TbPGK coupled GAPDH assay, Kinase-Glo luminescence | 79% of 500 active | shares compounds with Pol kappa inh-1 | Potency, µM (top dose mostly 57.5 µM), actives largely listed as inhibitors; also: nearly all actives have a fitted effect of over 65% in size
Pol iota confirm: qHTS for Inhibitors of Polymerase Iota: Confirmatory Assay for Cherry-picked Compounds. Pol iota primer extension, TAMRA/BHQ fluorescence. shares compounds with Pol kappa inh-1. Potency, µM, usual class: inhibitors. 77% of 1,500 active. AID 720496, 2013
Pol kappa inh-2: qHTS for Inhibitors of Polymerase Kappa: Confirmatory Assay for Cherry-picked Compounds; Potency, µM, actives largely listed as inhibitors; shares compounds with Pol eta inh-1; purified Pol-kappa, fluorescent strand-displacement substrate; 76% of 920 active
Pol eta inh-2: qHTS for Inhibitors of Polymerase Eta: Confirmatory Assay for Cherry-picked Compounds | 64% of 2,600 active | Pol eta primer extension, TAMRA/BHQ fluorescence, 10 min | Potency, µM, hits mostly inhibitors | shares compounds with Pol eta inh-1
ADP-Glo interf: qHTS for Inhibitors of PI5P4K: ADP-Glo counter assay; shares compounds with PI5P4K alpha inh; ADP-Glo detection counter-screen, luciferase luminescence, no enzyme; Potency, µM (highest dose often 76.9 µM), usual class: inhibitors; 1,100 tested, under 10 active; AID 743285, 2014
A number is an active result; . = inactive; ? = inconclusive; / = not tested or not shown. Shown are actives, neighbours in structure and some others; about 2.9% of the full set was active somewhere. Unless noted, calls follow the shape of the dose curve; as a rule, active = well fitted curve in the direction sought with a large enough effect; inconclusive = small, poorly fitted or top-dose-only effect, or another doubt; inactive = no such curve, though single readings can be large; an effect the other way counts as inactive or inconclusive.

SMILES	POLB inh	Pol iota inh	PI5P4K alpha inh	12-LOX inh	Pol eta inh-1	Pol kappa inh-1	Pol iota confirm	Pol eta inh-2	ADP-Glo interf	others
O=C(O)C1=NN(c2cc(Cl)c(S(=O)(=O)O)cc2Cl)C(=O)C1	/	1.6µM	.	.	22µM	79µM	/	?	/	TbPGK inh=9.2µM;Pol kappa inh-2=15
CC(=O)NC1=NN(C(C)=O)C2(S1)C(=O)N(CCOc1ccccc1)c1c(Cl)cccc12 (centres undefined)	/	/	/	.	/	/	/	/	/
Cc1ccc(C2(c3ccc(O)cc3)CCCCC2)cc1	/	/	/	.	/	/	/	/	/
Cc1ccc(-c2cc(C(=O)NCc3ccco3)c3ccccc3n2)o1	17.8µM	?	-88.1	.	7.94µM	79.4µM	?	?	.
Cc1ccc(-c2ccc(=O)n(CC(=O)NCc3ccco3)n2)cc1	.	.	/	.	.	.	/	/	/
CCN(CC)c1ccc(/C=C(\C#N)C(=O)c2ccc(Br)cc2)cc1	39.8µM	?	.	.	?	22.4µM	67	42.6	/	Pol kappa inh-2=67
CC1=NOC(=O)/C1=C\c1ccc(-c2ccccc2Br)o1	22µM	?	?	5.6µM	20µM	?	75	48	/
O=C(O)CCC(=O)N1CCC(n2nnc3cc(C(F)(F)F)ccc32)CC1	.	?	.	.	?	.	/	/	.
O=C(Nc1nccs1)c1cc(-c2ccco2)nc2ccccc12	7.08µM	22.4µM	-86.0	44.7µM	3.98µM	?	?	?	.
O=C(Nc1ccc(S(=O)(=O)Nc2ncccn2)cc1)c1cccc(Cl)c1	.	.	/	.	.	.	/	/	/
O=S(=O)(c1cccc2nsnc12)N1CCCCCC1c1cccc(F)c1 (centres undefined)	/	/	/	.	/	/	/	/	/
c1cc2c(cc1C1=NNC(=NC3CC3)SC1)OCCO2	.	?	-50.9	.	.	.	/	/	?	TbPGK inh=9.19µM
CCCCn1c(N)c(N(CCOC)C(=O)c2cc(-c3ccco3)nc3ccccc23)c(=O)[nH]c1=O	/	20µM	-71.2	/	11.2µM	89.1µM	?	?	.
NC(=S)N/N=C/c1coc2c(ccc3ccccc32)c1=O	.	?	.	.	?	.	/	/	/
CCCN(CCC)C(=O)Cc1c(C)[nH]c2ccc(C)cc12	/	/	/	.	/	/	/	/	/
O=C(O)CN1C(=O)/C(=C\c2cc([N+](=O)[O-])ccc2OCc2ccccc2Cl)SC1=S	39.8µM	28.2µM	-71.5	14.1µM	22.4µM	?	?	?	/
CC(=O)Nc1sc2c(c1-c1nc3ccccc3s1)CCCNC2	/	/	/	/	/	/	?	/	/
O=C1COc2ccc(C(=O)COC(=O)c3ccc4ccccc4n3)cc2N1	?	?	.	.	?	.	47	?	/
Cc1cnc(C(=O)OCc2nc3ccsc3c(=O)[nH]2)cn1	/	15.8µM	-65.0	.	10µM	79.4µM	26.7	21.3	.
CCCCn1c(NC(=O)c2ccccc2)c(C#N)c2nc3ccccc3nc21	40µM	?	/	.	?	?	34	24	/
O=C(O)c1ccc(N2C(=O)/C(=C/c3ccc(-c4ccc([N+](=O)[O-])cc4)o3)C=C2c2ccccc2)cc1	10µM	?	-94	/	3.5µM	?	8.4	7.6	/
NS(=O)(=O)c1ccc(CCNC(=O)c2ccc3nccnc3c2)cc1	/	20µM	-67.8	.	3.16µM	31.6µM	16.8	12	.	Pol kappa inh-2=4.23
Cc1ccc(-c2nn3cnnc3s2)cc1NC(=O)c1ccc(-c2cccc(Cl)c2)o1	/	/	/	/	/	/	27	76	/	Pol kappa inh-2=?
CC(C)(CNC(=O)Cc1ccccc1)CNC(=O)Cc1ccccc1	/	/	/	.	/	/	/	/	/
O=C(O)c1ccc(NS(=O)(=O)c2ccc3c(c2)C2C=CCC2C(c2ccccc2F)N3)cc1 (centres undefined)	?	?	-51.1	?	10µM	35.5µM	37.7	19	.
SMILES	POLB inh	Pol iota inh	PI5P4K alpha inh	12-LOX inh	Pol eta inh-1	Pol kappa inh-1	Pol iota confirm	Pol eta inh-2	ADP-Glo interf	others
CCc1ccc(S(=O)(=O)N2CCN(C(=O)c3cc(C)on3)CC2)cc1	/	/	/	.	/	/	/	/	/
COc1ccccc1NC(=O)c1cnc(SCC(=O)NCC2CCCO2)n(C)c1=O (centres undefined)	/	22µM	.	.	40µM	.	?	85	/
COc1ncccc1CNC[C@H]1Cn2cc(-c3ccc4c(c3)OCCCO4)nc2CO1	/	/	/	.	/	/	/	/	/
COC1=C(Br)C(=O)c2nc(C)ccc2C1=O	/	/	-68	?	14µM	/	27	30	/	Pol kappa inh-2=19
O=C(CCN1C(=O)/C(=C\C=C\c2ccccc2)SC1=S)Nc1cccc(C(=O)O)c1	50.1µM	.	?	.	22.4µM	79.4µM	75.2	53.6	/
C#CCN1C(=O)S/C(=C\c2ccc(-c3ccc(C(=O)O)cc3C)o2)C1=O	15.8µM	8.91µM	-57.0	.	7.08µM	17.8µM	15	8.49	.
O=C(c1cc(-c2csc(Nc3ccccc3C(F)(F)F)n2)c[nH]1)N1CCCC1	/	/	/	.	/	/	/	/	/
C=C(C)C(=O)N1CC2(CC(c3cccc(NC(=O)/C=C\C=C/C)c3)=NO2)C[C@H]1C(N)=O (some centres undefined)	?	11.2µM	.	.	12.6µM	39.8µM	13.4	19	/
Cn1cccc1C(=O)OCc1nc2ccccc2c(=O)[nH]1	/	17.8µM	-52.5	.	20µM	70.8µM	47.4	?	.
COc1ccc(N2CC(c3nnc(NC(=O)CC(C)(C)C)s3)CC2=O)cc1 (centres undefined)	/	/	/	.	/	/	/	/	/
COc1ccc2[nH]c3c(=O)n(Cc4ccc(C(=O)NCC5CCCO5)cc4)c(=S)[nH]c3c2c1 (centres undefined)	89µM	?	.	.	18µM	.	?	76	/
